Consider 10 molecules from PubChem BioAssay.

The nature of assay [1]: inhibitors of TNFa-induced NFkB p65 translocation, primary screen, imaging, HUVEC, MLSMR starter and 10KST1 sets (AID 438;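 active = inhibition above 20% together with a positive visual image hit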;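 note: compound added about 3h40 before a 20 min TNFalpha stimulation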;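 for inhibition: signal is the nuclear over cytoplasmic p65 intensity ratio per well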). The conditions noted are these: HUVEC TNFa-induced p65 nuclear translocation; cell count: measured here: nuclei count (cytotoxicity indicator), at 2.08 µM; inhibition: at 2 µM, stronger effect = higher value, 0% TNFa-plus-vehicle, 100% no-TNFa wells.
Assay [2] can be described thus: reduction of polyQ htt aggregates in cells – imaging, exon1htt(103Q)mCFP cells, high-content imaging, primary screen (AID 483;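 active = visual image review flags a hit and inhibition of aggregation exceeds 20%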;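 note: compound exposure lasted 3 days before fixation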;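 for nuclei count: percent of the per-plate median nuclei count of sample wells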). The conditions noted are these: exon1htt(103Q)mCFP cell line, aggregate imaging, at 2 µM; inhibition of aggregation: stronger effect = higher value; nuclei count: measured here: cell count, toxicity.
Assay [3] can be described thus: endothelial E-selectin expression blockers – imaging, HUVEC, immunofluorescence, MLSMR starter and 10KST1 sets, primary screen (AID 487;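 active = visually confirmed hit in the image check and inhibition above 20%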;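 for inhibition: signal is fraction of cell area covered by stained E-selectin grains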;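 for nuclei count: 100% = median nuclei count of all wells on the same plate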). The following applies: HUVEC TNFalpha-induced E-selectin immunofluorescence imaging, at 2 µM; inhibition: stronger effect = higher value; nuclei count: measured here: cell number, toxicity.
Assay [4] deals with Voltage-gated potassium channel subunit beta-2 (Rattus norvegicus) (UniProt P62483). Briefly: inhibitors of rat Kvbeta2 reductase activity – biochemical, NADPH fluorescence, primary screen (AID 622;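 active = fluorescence slope higher than the sample average by over 3 SD, cut at about -0.22 in these data, passing the limit was not always enough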;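 note: slope of raw intensity against log time taken from 70 to 1610 s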). The conditions noted are these: recombinant KvBeta, 4-cyanobenzaldehyde reduction, at 10 µM, stronger effect = higher value.
Chain of Voltage-gated potassium channel subunit beta-2 (Rattus norvegicus) (P62483 whole entry, looked up): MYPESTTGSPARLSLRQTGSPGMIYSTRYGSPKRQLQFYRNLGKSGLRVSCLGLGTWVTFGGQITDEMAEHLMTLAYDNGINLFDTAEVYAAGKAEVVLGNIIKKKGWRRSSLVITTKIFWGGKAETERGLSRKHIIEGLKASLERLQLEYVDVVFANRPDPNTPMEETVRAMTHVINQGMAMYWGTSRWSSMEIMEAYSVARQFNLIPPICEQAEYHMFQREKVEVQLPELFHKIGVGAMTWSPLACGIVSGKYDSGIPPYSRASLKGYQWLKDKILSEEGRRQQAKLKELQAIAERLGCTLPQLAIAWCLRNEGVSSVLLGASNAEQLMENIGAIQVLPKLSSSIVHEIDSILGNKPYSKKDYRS
The target is the same in assay [5]. Briefly: enhancers of rat Kvbeta2 NADPH turnover – biochemical, NADPH fluorescence, primary screen (AID 623;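 active = NADPH fluorescence slope more negative than the mean of all samples by about 3 SD, 99.7% confidence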;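 note: fluorescence intensity change per second fitted from 20 to 320 s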). The following applies: Recombinant KvBeta, NADPH fluorescence decrease slope, 10 min; at 10 µM; stronger effect = lower value.
The target in assay [6] is Alpha-2C adrenergic receptor (Homo sapiens) (UniProt P18825). The assay is described as follows: compounds altering alpha2C-coupled GIRK flux – cell-based, HEK293 alpha2C/GIRK1/2, thallium flux, primary screen (AID 624).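 Note: slope of fluorescence ratio to pre-addition baseline per second over 15 to 24 s.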 The conditions noted are these: thallium flux BTC fluorescence, at 10 µM, actives lie on both sides.
Chain of Alpha-2C adrenergic receptor (Homo sapiens) (P18825 whole entry, looked up): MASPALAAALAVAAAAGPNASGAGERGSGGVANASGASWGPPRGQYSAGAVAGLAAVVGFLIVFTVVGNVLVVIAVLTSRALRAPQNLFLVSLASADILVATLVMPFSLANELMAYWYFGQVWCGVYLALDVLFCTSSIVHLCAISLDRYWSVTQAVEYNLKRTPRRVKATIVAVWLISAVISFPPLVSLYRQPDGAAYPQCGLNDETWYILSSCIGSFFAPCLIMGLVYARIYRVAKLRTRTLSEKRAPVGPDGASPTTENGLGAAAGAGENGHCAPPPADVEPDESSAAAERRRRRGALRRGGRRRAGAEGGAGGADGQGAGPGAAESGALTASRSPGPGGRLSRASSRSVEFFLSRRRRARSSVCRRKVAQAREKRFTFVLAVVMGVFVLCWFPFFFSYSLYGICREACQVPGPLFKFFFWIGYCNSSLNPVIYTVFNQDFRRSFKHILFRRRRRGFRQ
The nature of assay [7]: blockers of RIG-like receptor reporter activation – cell-based, Sendai virus stimulus, luciferase, 10K MLSCN set, TLR/RLR signaling modifier project, primary screen (AID 602276;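 active = inhibition at or above 50% at 10 µM; inactive = inhibition below 50%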;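 note: firefly luciferase from ISG56 promoter only with Renilla not read in this screen; 0% = Sendai virus plus DMSO and 100% = medium plus DMSO without virus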). The conditions noted are these: HEK293 RL24 IRF3 luciferase reporter, at 10 µM, stronger effect = higher value.
The nature of assay [8]: TLR3 IRF3 reporter activation blockers – cell-based, poly I:C stimulus, luciferase, 10K MLSCN set, primary screen (AID 602277;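 active = inhibition of the reporter signal at or above 50%; inactive = inhibition below 50%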). The following applies: HEK293-TLR3 RL24 IRF3 luciferase reporter, at 10 µM, stronger effect = higher value. A general note: In a reporter assay the amount or activity of a reporter protein is the signal.

Active and inactive are the calls of the source.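 Rule for the calls, unless noted: active = fluorescence slope after compound addition differing from the mean of all screened samples at 99.7% confidence, in either direction; inactive = the rest.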

In general, inhibition refers to the drop in the measured response relative to a control, in per cent.

For the molecule `Clc1ccc(CSc2nnc(Cn3cnc4ccccc43)o2)cc1`, the cell count in assay [1] was 618. Besides, the inhibition in assay [1] is -2.5% (inactive); in assay [3] it was -1.1% (inactive); in assay [7], -20.9% (inactive); in assay [8], -27.5% (inactive). In addition, the inhibition of aggregation in assay [2] was 20.9% (inactive). Moreover, the nuclei count in assay [2] amounted to 72.2%; in assay [3] it was 98.2%. The fluorescence slope in assay [4] is -0.48 (inactive). The NADPH fluorescence slope in assay [5] was -1.4e-05 (inactive). Moreover, the slope in assay [6] is 0.00613 (inactive).
As for `O=C(NCCCN1CCCC1=O)c1ccc2c(c1)NC(=O)C(N1CCOCC1)S2` (stereo not given), the cell count in assay [1] stood at 431. Further, the inhibition in assay [1] is 7.4% (inactive); in assay [3], -21.8% (inactive); in assay [7] it was 6.23% (inactive); in assay [8] it was 15% (inactive). Besides, in assay [2], the inhibition of aggregation is -20.6% (inactive). Also, the nuclei count stood at 114% in assay [2] and 116% in assay [3]. Further, the fluorescence slope in assay [4] was -0.615 (inactive). In addition, the NADPH fluorescence slope in assay [5] is -3.9e-05 (inactive). Further, the slope in assay [6] is 0.00374 (inactive).
With `CCCCN(C)C(=O)c1cn(C)c2ccc(S(=O)(=O)N(C)C)cc2c1=O`, in assay [1], the cell count stood at 559. Further, the inhibition in assay [1] was -5.1% (inactive); in assay [3], 39.3% (inactive); in assay [7] it was 6.56% (inactive); in assay [8] it was 27.1% (inactive). Also, the inhibition of aggregation in assay [2] is 15.7% (inactive). Also, the nuclei count in assay [2] was 76.4%; in assay [3], 105%. Besides, the fluorescence slope in assay [4] was -0.6 (inactive). For the same molecule, the NADPH fluorescence slope in assay [5] was -3.3e-05 (inactive). Moreover, in assay [6], the slope is 0.00635 (inactive).
Regarding `CCn1c(SCC(=O)Nc2ccc(Cl)cc2)nnc1C1CC1`, in assay [1], the cell count came out at 811. The inhibition is 1.7% (inactive) in assay [1], -54.5% (inactive) in assay [3], 4.41% (inactive) in assay [7] and 17.1% (inactive) in assay [8]. Besides, in assay [2], the inhibition of aggregation was 12.1% (inactive). In addition, the nuclei count in assay [2] was determined as 127%; in assay [3], 97.1%. In assay [4], the fluorescence slope was -0.608 (inactive). Also, the NADPH fluorescence slope in assay [5] is -1.6e-05 (inactive). For the same molecule, the slope in assay [6] was 0.00675 (inactive).
Consider `[O-][n+]1c2ccc3nonc3c2nn1-c1ccccc1Cl`, for which, in assay [1], the cell count was found to be 340. Besides, the inhibition in assay [1] was 8.5% (inactive); in assay [3], -21.9% (inactive); in assay [7] it was 0.797% (inactive); in assay [8] it was -2.81% (inactive). In addition, the inhibition of aggregation in assay [2] was -11.3% (inactive). For the same molecule, the nuclei count in assay [2] was found to be 111%; in assay [3], 118%. Also, the fluorescence slope in assay [4] is -0.507 (inactive). The NADPH fluorescence slope in assay [5] is -5.7e-05 (inactive). Also, the slope in assay [6] was 0.0043 (inactive).
For `CCOC(=O)c1ccccc1NC(=O)c1ccc(NS(C)(=O)=O)cc1`, the cell count in assay [1] is 485. The inhibition in assay [1] is -2.2% (inactive); in assay [3], 26.8% (inactive); in assay [7], 6.8% (inactive); in assay [8], 11.4% (inactive). In addition, the inhibition of aggregation in assay [2] is 10.4% (inactive). For the same molecule, the nuclei count in assay [2] came out at 90.2%; in assay [3], 86%. Besides, the fluorescence slope in assay [4] is -0.473 (inactive). Also, the NADPH fluorescence slope in assay [5] was -6e-06 (inactive). Besides, in assay [6], the slope is 0.00606 (inactive).
With `CC(C)(C)NC(=O)CN(C(=O)CS(=O)CC(=O)Nc1ccc(F)cc1)c1ccc(Cl)cc1` (stereo not given), the cell count in assay [1] is 879. Further, the inhibition in assay [1] was -4.2% (inactive); in assay [3], -9.8% (inactive); in assay [7] it was 19.1% (inactive); in assay [8] it was 19.5% (inactive). In addition, in assay [2], the inhibition of aggregation was 3.2% (inactive). In addition, the nuclei count in assay [2] is 66.8%; in assay [3], 118%. Moreover, the fluorescence slope in assay [4] is -0.35 (inactive). The NADPH fluorescence slope in assay [5] was 1.3e-05 (inactive). In addition, the slope in assay [6] was 0.00479 (inactive).
Consider `O=C(CCCCCN1C(=O)CCC1=O)NCc1ccccc1`, for which the cell count in assay [1] turned out to be 581. For the same molecule, the inhibition in assay [1] was -15.5% (inactive); in assay [3], -64.5% (inactive); in assay [7], 12.6% (inactive); in assay [8], 24.6% (inactive). In assay [2], the inhibition of aggregation is -2% (inactive). Besides, the nuclei count in assay [2] turned out to be 106%; in assay [3], 105%. In assay [4], the fluorescence slope is -0.605 (inactive). For the same molecule, the NADPH fluorescence slope in assay [5] is -4.8e-05 (inactive). The slope in assay [6] is 0.00553 (inactive).
Regarding `C=CCn1c(SCC(=O)NC2CCCCC2)nnc1-c1sc(N)nc1C`, the cell count in assay [1] was 639. For the same molecule, the inhibition is -7.3% (inactive) in assay [1], -100% (inactive) in assay [3], 16.9% (inactive) in assay [7] and 16.4% (inactive) in assay [8]. For the same molecule, the inhibition of aggregation in assay [2] is -12.7% (inactive). Also, the nuclei count came out at 101% in assay [2] and 125% in assay [3]. The fluorescence slope in assay [4] was -0.516 (inactive). Moreover, the NADPH fluorescence slope in assay [5] is -3.2e-05 (inactive). The slope in assay [6] was 0.00387 (inactive).
`CCOC(=O)c1cccc(NC(=O)CS(=O)(=O)Cc2nc(-c3cccc(OC)c3)oc2C)c1`: in assay [1], the cell count was determined as 572. In addition, the inhibition in assay [1] is -40.8% (inactive); in assay [3], -15.4% (inactive); in assay [7] it was -5.01% (inactive); in assay [8], 12.4% (inactive). Further, the inhibition of aggregation in assay [2] is -19.3% (inactive). Further, the nuclei count is 106% in assay [2] and 102% in assay [3]. Besides, the fluorescence slope in assay [4] was -0.524 (inactive). In assay [5], the NADPH fluorescence slope was -3.5e-05 (inactive). The slope in assay [6] was 0.00568 (inactive).
